# According to PubChem BioAssay (EPA / NIEHS):
# Inconclusive results are not listed. Calls of active or inactive are those of the source. The calls were made as follows, unless noted: active = hit-call score of the fitted dose curve at least 0.9, where 1 is the maximum; inactive = score below 0.9.
# Key:
# [1] = CCTE_Mundy_HCI_iCellGluta_NOG_NeuriteLength: CCTE's Neurite Outgrowth Assay in iCellGluta cells for Neurite Length, Mundy Lab (AID 2284318; active = hit-call score of the fitted dose curve at least 0.9, where 1 is the maximum)
# Experimental: CCTE_Mundy_HCI_iCellGluta_NOG is a multiplexed, cell-based-readout assay that uses iCell GlutaNeurons from FUJIFILM Cellular Dynamics, Inc. (FCDI), human glutamatergic enriched neurons derived from induced pluripotent stem (iPS) cells, with measurements taken at 50.33 hours after chemical dosing in a microplate: 96-well plate.CCTE_Mundy_HCI_iCellGluta_NOG_NeuriteLength is one of four components of the CCTE_Mundy_HCI_iCellGluta_NOG assay. It measures neurite outgrowth related to neurite length using High Content Imaging of fluorescently labelled markers.Data from the assay component CCTE_Mundy_HCI_iCellGluta_NOG_NeuriteLength was analyzed at the endpoint CCTE_Mundy_HCI_iCellGluta_NOG_NeuriteLength in the positive analysis fitting direction relative to DMSO as the negative control and baseline of activity. Using a type of morphology reporter, loss-of-signal activity can be used to understand developmental effects.
# Exposure starts 2 hours post-plating by adding 10 ul of the working solution to 90 ul of media in the wells for a 1/10 dilution. […] A Cellomics ArrayScan VTi HCS Reader is used for automated image acquisition and analysis of neurite outgrowth.
# [2] = CCTE_Deisenroth_5AR_NBTE_donor: CCTE's 5alpha-reductase NanoBRET Target Engagement Assay […], Deisenroth Lab (AID 2284319); settings: actives raise or lower the signal
# Procedure, shortened: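 SRD5A2-NanoLuc, HEK293T, 20 h expression. Chemical 10 nM - 29.9 uM, 8 conc, duplicate; 3 h preincubation + 2 h testosterone tracer. Nano-Glo substrate plus extracellular NanoLuc inhibitor; donor lum 460 nm. DMSO baseline, bidirectional fit.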
# [3] = CCTE_Deisenroth_5AR_NBTE_acceptor: CCTE's 5alpha-reductase NanoBRET Target Engagement Assay - Autofluorescence Screen, Deisenroth Lab (AID 2284321); settings: actives raise or lower the signal;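 also: compound fluorescence in the acceptor channel under 460 nm excitation flags autofluorescence artifacts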
# Procedure, shortened: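 Autofluorescence counter-screen: chemicals at an assumed nominal 100 uM in DMSO were scanned in three independent runs with 460 nm excitation. Gain or loss of acceptor signal was fitted bidirectionally against DMSO.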
# [4] = test system: SRD5A2 (gene 6716); experiment: CCTE_Deisenroth_5AR_NBTE_ratio: CCTE's 5alpha-reductase NanoBRET Target Engagement Assay - Ratio, Deisenroth Lab (AID 2284322); settings: actives raise or lower the signal
# Procedure, shortened: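 HEK293T transiently expressing SRD5A2-NanoLuc; cells exposed to chemical (8-point, 10 nM - 29.9 uM) for 5 h total, testosterone tracer added for final 2 h. NanoBRET acceptor/donor ratio (650/460 nm), bidirectional fit vs DMSO.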
# [5] = CCTE_Mundy_HCI_iCellGluta_NOG_NeuronCount: CCTE's Neurite Outgrowth Assay in iCellGluta cells for Neuron Count, Mundy Lab (AID 2284340; active = hit-call score of the fitted dose curve at least 0.9, where 1 is the maximum;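 also: cells fixed about 48 h after compound addition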)
# Procedure, shortened: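 Neuron count read by automated high-content imaging of Hoechst 33342 and betaIII-tubulin/Alexa Fluor-488 labelling in human iPSC glutamatergic neurons. Activity fitted relative to DMSO.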
# [6] = CCTE_Deisenroth_DEVTOX-GLR_legacy_CellCount: (Legacy) Viability Assessment in CCTE's DevTox GLR-Endo Assay, Deisenroth Lab (AID 2284331); settings: actives raise or lower the signal
# Procedure, shortened: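 Viability is taken from imaged nuclei counts in fixed RUES2-GLR cultures after 48 h of differentiation under two 24 h-spaced chemical exposures, 10 concentrations from 1 nM to 200 uM, gain or loss versus DMSO baseline.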
# [7] = test system: SRY-box transcription factor 17 (SOX17) Protein Expression, Deisenroth Lab, SOX17 (gene 64321); experiment: CCTE_Deisenroth_DEVTOX-GLR_legacy_Sox17: (Legacy) CCTE's DevTox GLR-Endo Assay Evaluation of SRY-box transcription factor 17 (SOX17) Protein Expression, Deisenroth Lab (AID 2284341); settings: actives raise or lower the signal
# Procedure, shortened: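 Endoderm-differentiation readout in RUES2-GLR human pluripotent cells at 48 h, concentrations spanning 1 nM - 200 uM. Sox17-positive cells divided by total cell count; gain or loss relative to DMSO solvent control, n=4 experimental replicates.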
# [8] = test system: Brachyury (BRA) Protein Expression, Deisenroth Lab, TBXT (gene 6862); experiment: CCTE_Deisenroth_DEVTOX-GLR_legacy_Bra: (Legacy) CCTE's DevTox GLR-Endo Assay Evaluation of Brachyury (BRA) Protein Expression, Deisenroth Lab (AID 2284329)
# Experimental: CCTE_Deisenroth_DEVTOX-GLR_legacy assay is a cell-based, multiplex-readout assay that uses RUES2-GLR, a human pluripotent cell line, with measurements taken at 48 hours after chemical dosing in a 384-well microplateCCTE_Deisenroth_DEVTOX-GLR_legacy_Bra is one of 4 assay components calculated from the CCTE_Deisenroth_DEVTOX-GLR_legacy assay that measures an increase in the percentage of cells in an […] state. It is designed to make measurements of inducible reporter a form of fluorescent protein induction as detected with optical fluorescence microscopy. Percentage Bra+ cells are determined by calculating the number of Bra+ cells divided by cell count. A cell is Bra+ if the cell Bra mean intensity is 5x BMAD above the pluripotent control median cell Bra mean. The assay endpoint was analyzed with bidirectional fitting with the 0.2% DMSO control median percent Bra in the DEVTOX-GLR assay subtracted.Data from the assay component CCTE_Deisenroth_DEVTOX-GLR_legacy_Bra was analyzed into 1 assay endpoint. This assay endpoint, CCTE_Deisenroth_DEVTOX-GLR_legacy_Bra, was analyzed in the positive analysis fitting direction relative to DMSO as the negative control and baseline activity. Using a type of inducible reporter, gain-of-signal activity can be used to understand changes in gene expression. Furthermore, this assay endpoint can be referred to as a secondary readout, because this assay has produced multiple assay endpoints where this one serves as a measure of mesoderm differentiation. To generalize the intended target to other relatable targets, this assay endpoint is annotated to the transcription factor intended target family, where the subfamily is T-box protein.
# All assay protocols are aligned to the DevTox GLR-Endo assay workflow. Cells are seeded into 384-well microplates for 24 hours prior to initiating differentiation in defined media for a total duration of 48 hours. A total of two chemical exposures are administered in 24-hour intervals during the 48-hour differentiation period. At the assay termination point, cells are fixed and stained with a fluorescent dye demarcating the nucleus. High-content imaging is used to acquire brightfield and fluorescent channel images across 5 fields per well. Cell identification and mean biomarker fluorescence intensities are calculated with image analysis software to determine the total cell counts for viability assessment and the biomarker expression frequency for each lineage-dependent assay. A typical experimental design tests a 10-point concentration series (1 nM - 200 uM) for 28 compounds in single technical replicate. Assay plate controls include non-differentiated pluripotent cells (baseline control), lineage-specific differentiated cells (differentiation control), and DMSO solvent exposed differentiated cells (solvent control). Experiments typically comprise a minimum of four experimental replicates (n=4).
# [9] = test system: IYD (gene 389434); experiment: CCTE_GLTED_hIYD: CCTE's human Iodotyrosine Deiodinase (xIYD) Inhibition Assay, Great Lakes Toxicology and Ecology Division (GLTED) Lab (AID 2284317; active = hit-call score of the fitted dose curve at least 0.9, where 1 is the maximum;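 also: cell-free human IYD enzyme made in baculovirus insect cells; iodide freed from monoiodotyrosine measured by cerium arsenite color change at 420 nm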)
# Procedure, shortened: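 Absorbance change at 420 nm from the iodide-catalysed cerium-arsenic reaction reports free iodide released by human IYD from monoiodotyrosine. Enzyme, substrate and chemical are incubated 3 h; loss of signal is fitted relative to DMSO baseline.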
smiles,measurement,setting,value
CC[C@H]1OC(=O)[C@H](C)[C@@H](O[C@H]2C[C@@](C)(OC)[C@@H](O)[C@H](C)O2)[C@H](C)[C@@H](O[C@@H]2O[C@H](C)C[C@H](N(C)C)[C@H]2O)[C@](C)(O)C[C@@H](C)C(=O)[C@H](C)[C@@H](O)[C@]1(C)O,outcome,[1],inactive
same,outcome,[2],inactive
same,outcome,[3],inactive
same,outcome,[4],inactive
same,outcome,[5],inactive
Nc1nc2ncc(CNc3ccc(C(=O)N[C@@H](CCC(=O)O)C(=O)O)cc3)nc2c(=O)[nH]1,outcome,[6],inactive
same,outcome,[7],inactive
O=C(O)c1cc(N=Nc2ccc(S(=O)(=O)Nc3ccccn3)cc2)ccc1O,outcome,[2],inactive
same,outcome,[3],inactive
same,AC50,[4],58.5 µM (active)
same,outcome,[8],inactive
same,outcome,[6],inactive
same,outcome,[7],inactive
C[C@](N)(Cc1ccc(O)c(O)c1)C(=O)O,outcome,[8],inactive
same,outcome,[6],inactive
same,outcome,[7],inactive
O=C(OC[C@H]1O[C@@H](OC(=O)c2cc(O)c(O)c(OC(=O)c3cc(O)c(O)c(O)c3)c2)[C@H](OC(=O)c2cc(O)c(O)c(OC(=O)c3cc(O)c(O)c(O)c3)c2)[C@@H](OC(=O)c2cc(O)c(O)c(OC(=O)c3cc(O)c(O)c(O)c3)c2)[C@@H]1OC(=O)c1cc(O)c(O)c(OC(=O)c2cc(O)c(O)c(O)c2)c1)c1cc(O)c(O)c(OC(=O)c2cc(O)c(O)c(O)c2)c1,AC50,[9],13.3 µM (active)
same,outcome,[2],inactive
same,outcome,[3],inactive
same,outcome,[4],inactive
CCC(C)(C)C(=O)O[C@H]1C[C@@H](C)C=C2C=C[C@H](C)[C@H](CC[C@@H]3C[C@@H](O)CC(=O)O3)[C@H]21,outcome,[2],inactive
same,outcome,[3],inactive
same,outcome,[4],inactive
CN(C)c1ccc(N=NS(=O)(=O)O)cc1,AC50,[9],47.9 µM (active)
same,outcome,[2],inactive
same,outcome,[3],inactive
same,AC50,[4],64.2 µM (active)
